Reference: PubChem BioAssay AID488969 (Vanderbilt High Throughput Screening Facility, 2010)
In all, about 110,000 compounds were measured (“z-score”: median about -0.1, highest 2% from about 2 on). The full list was thinned out, with the highest values kept by preference. The source made the active and inactive calls.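 The calls were made as follows: active = z-score in the third read window above 3 or below -3; inactive = the rest.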

Target: Metabotropic glutamate receptor 8 (Rattus norvegicus) (UniProt P70579)
Test: mGluR8 Gi/Go-coupled signaling modulation – cell-based, rat, thallium flux, HTS, primary screen (AID 488969)
Conditions: HEK293 rat mGluR8, GIRK (G protein-gated inwardly rectifying potassium channel) thallium flux, FluoZin2; at 10 µM; stronger effect = higher value; submaximal glutamate (EC20) added with thallium

Sequence of Metabotropic glutamate receptor 8 (Rattus norvegicus) (P70579 whole entry, looked up): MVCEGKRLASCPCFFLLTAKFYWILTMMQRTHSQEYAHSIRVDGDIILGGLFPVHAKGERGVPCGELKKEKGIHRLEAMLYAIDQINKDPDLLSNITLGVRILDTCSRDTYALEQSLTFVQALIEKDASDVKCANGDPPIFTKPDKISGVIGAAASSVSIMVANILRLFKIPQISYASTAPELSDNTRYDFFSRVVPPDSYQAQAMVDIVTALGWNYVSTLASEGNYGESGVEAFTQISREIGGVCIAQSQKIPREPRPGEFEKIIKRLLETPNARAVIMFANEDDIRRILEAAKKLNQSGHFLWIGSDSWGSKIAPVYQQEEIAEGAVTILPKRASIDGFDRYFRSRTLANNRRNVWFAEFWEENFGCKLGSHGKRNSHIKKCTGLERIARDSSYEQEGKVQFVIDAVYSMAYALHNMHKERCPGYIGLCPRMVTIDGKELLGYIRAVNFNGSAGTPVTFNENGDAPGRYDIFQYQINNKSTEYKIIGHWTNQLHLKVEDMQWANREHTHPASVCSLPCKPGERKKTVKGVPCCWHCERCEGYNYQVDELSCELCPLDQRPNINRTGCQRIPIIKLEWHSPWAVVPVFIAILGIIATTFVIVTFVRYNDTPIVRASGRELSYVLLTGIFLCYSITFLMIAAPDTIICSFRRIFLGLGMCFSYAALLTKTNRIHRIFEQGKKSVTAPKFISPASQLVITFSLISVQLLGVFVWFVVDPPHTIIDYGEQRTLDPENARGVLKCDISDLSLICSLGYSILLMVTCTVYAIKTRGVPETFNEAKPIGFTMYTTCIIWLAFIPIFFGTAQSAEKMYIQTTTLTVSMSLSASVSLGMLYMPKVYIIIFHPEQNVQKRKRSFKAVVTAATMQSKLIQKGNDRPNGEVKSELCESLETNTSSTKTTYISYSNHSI

SMILES | z-score
O=C1OCCC1Sc1nnc(-c2ccc(Cl)cc2)n1Cc1ccccc1 (stereo not given) | -0.478
O=C(CCC(=O)c1cccs1)Nc1ccc(F)c(F)c1F | 0.32
CCn1nnc(NC(=O)COc2cc(C)ccc2C(C)C)n1 | -0.0287
CCn1c2ccccc2c2nnc(SCC(=O)OCN3C(=O)c4ccccc4C3=O)nc21 | -0.087
O=C(CSc1ncnc2c1oc1ccccc12)NCC1CCCO1 (stereo not given) | -0.215
COCCCNC(=O)c1ccc2c(=O)n(CC3CCCO3)c(=S)[nH]c2c1 (stereo not given) | 0.247
O=C(COC(=O)Cc1c(Cl)cccc1Cl)NCCC1=CCCCC1 | -0.34
CCN(CC)S(=O)(=O)c1ccc(N2CCOCC2)c(NS(=O)(=O)c2cc(C(C)(C)C)ccc2C)c1 | -0.103
COc1ccc(OCC(=O)Nc2ccccc2O)cc1 | -0.431
CCOC(=O)c1ccc(NC(=O)CN2C(=O)C(C)SC(C)C2=O)cc1 (stereo not given) | -0.088
CC(C)Oc1cccc(C(=O)NC(=S)Nc2cccc(NC(=O)c3ccccc3Cl)c2)c1 | -0.41
O=C(Nc1ccccc1)c1ccc(OC(=O)c2cc3ccccc3o2)cc1 | -0.284
O=C(Nc1nnc(-c2ccc3c(c2)CCCC3)o1)c1ccccc1 | 15.5 (active)
Cc1ccnc2nc(C(=O)Nc3nnc(CC(C)C)s3)nn12 | -0.0103
O=C(NCC1CCCO1)C(c1cccs1)N(Cc1cccs1)C(=O)Cn1nnc(-c2cccs2)n1 (stereo not given) | -0.109
CCc1ccc(/C=C(\Cl)c2nc3cc(Cl)ccc3c(=O)[nH]2)cc1 | 0.511
NC(=O)c1ccsc1NC(=O)CSc1nc2ccccc2c(=O)n1CCCO | -0.109
O=C(Nc1ccc2c(c1)OCCO2)C1CCN(c2cnccn2)CC1 | 2.51
CCOC(=O)C1(C)NC(c2ccco2)C2C(=O)N(c3ccc(C)cc3)C(=O)C21 (stereo not given) | 0.153
O=C(COC(=O)Cc1cccc2ccccc12)Nc1ccccc1-c1ccccc1 | -0.174
Cc1[nH]nc2c1C(c1ccccc1F)NC2=O (stereo not given) | 2.74
CCn1cc(C(=O)O)c(=O)c2cc(F)c(N3CCN(S(=O)(=O)c4ccc(Br)cc4)CC3)cc21 | -0.406
COC(=O)c1[nH]c2ccccc2c1NC(=O)/C=C/c1ccc2c(c1)OCO2 | 0.563

SMILES | z-score
Cc1nn(C(C)C(=O)NCc2ccccc2)c(C)c1[N+](=O)[O-] (stereo not given) | 0.375
CS(=O)(=O)c1ccc(Cl)c(NC(=O)c2cccc(Br)c2)c1 | -0.236
N=c1c2c3c(sc2ncn1CCCO)CCCC3 | -0.123
O=c1cc(O)nc(SCc2ccccc2)n1-c1ccc(F)cc1 | -0.305
O=C1CC(c2ccc3c(c2)OCO3)C2=C(CCCC2=O)N1 (stereo not given) | -0.2
O=C(Nc1ccc(OC(F)(F)F)cc1)c1n[nH]c(Cn2cncn2)n1 | -0.0524
O=C(NC(=S)Nc1ccccn1)c1cncc(Br)c1 | 0.829
CCOC(=O)c1sc(Nc2nc3c(F)cccc3s2)cc1C | 0.23
COc1ccc(C(=O)Nn2cnnc2)cc1 | -0.00169
O=C(Nc1cccc(Oc2ccc3c(c2)C(=O)NC3=O)c1)c1cccs1 | 0.83
Cc1cc2ncn(C(=O)c3c(-c4c(Cl)cccc4Cl)noc3C)c2cc1C | 0.106
CC(=O)Nc1ccc(SCC(=O)Nc2ccccc2-c2ccccc2)cc1 | -0.153
CN1C2C=C3C(C#N)=C(N)C(C#N)(C#N)[C@@H](c4cccc(F)c4)[C@@H]3C1CC2 (stereo not given in full) | 1.32
COc1ccc(C(=O)NC(=S)N2CCCCC2)cc1[N+](=O)[O-] | 1.25
COc1ccc(NC(=S)Nc2ccc(S(=O)(=O)N3CCOCC3)cc2)c(OC)c1 | 0.108
CCn1c(SCC(=O)Nc2ccc(C(=O)OC)cc2)nc2cccnc21 | -0.121
O=C(CC1C(=O)N(c2ccccc2)C(=S)N1c1ccccc1)c1ccccc1 (stereo not given) | 0.466
Cc1cccc(S(=O)(=O)NC(Cc2c[nH]c3ccccc23)C(=O)O)c1 (stereo not given) | 2.17
Cc1c(CCOC(=O)CC23CC4CC(CC(C4)C2)C3)sc[n+]1Cc1ccccc1 | 0.256
CCC(=O)Nc1nnc(SCc2ccc(F)cc2)s1 | -0.00764
CSC1=N/C(=C\c2ccc(Br)o2)C(=O)S1 | 3.73 (active)
O=C(NNC(=S)Nc1ccccc1)c1cccc(Br)c1 | 3.98 (active)
CC1CCc2nc(NC(=O)Nc3ccc4c(c3)OCO4)sc2C1 (stereo not given) | -0.337

SMILES | z-score
CCOC(=O)c1cnc2c(C)c(C)ccc2c1Nc1ccc(S(=O)(=O)Nc2ncccn2)cc1 | -0.177
O=C(Nc1ccccc1C(F)(F)F)Nc1cccc2ccccc12 | 0.33
Cc1ccc(NC(=O)CN2C(=O)C3CCCCN3C(=O)c3ccccc32)cc1 (stereo not given) | 0.0289
C/C=C(\C)c1nnc(NC(=O)c2ccco2)s1 | -0.358
Cc1ccc(C)c(Nc2c([N+](=O)[O-])cc(C(=O)N3CC(=O)Nc4ccccc43)cc2[N+](=O)[O-])c1 | 4.62 (active)
Cc1cccc2sc(NC(=O)Cn3cccc3)nc12 | 13.9 (active)
Cc1cccc(NC2=NC(=S)N(CC#N)C23CCCCC3)c1 | 1.02
CCCCOc1ccc(/C=N/NC(=S)Nc2cc(C)ccc2C)cc1 | 1.19
S=c1[nH]nc(C2CCCCC2)n1/N=C/c1cccs1 | 2.48
Cc1ccc(OCC(O)CN2C(=O)NC(C)(C)C2=O)cc1 (stereo not given) | -0.38
COc1ccc(CC(=O)OCCN(C)C)cc1 | 0.0321
CCc1nc(NCc2ccco2)c2oc3ccccc3c2n1 | -0.48
Cc1ccc2c(c1)N(C(=O)c1ccco1)C(C)(C)c1ssc(=S)c1-2 | -0.788
CNC(=S)N/N=C/c1c(C)nn(-c2cccc(Cl)c2)c1Cl | -0.134
FC(F)Oc1ccc(NC(=S)NCc2ccccc2)cc1Cl | 0.178
Cn1c(CN2CCN(C(=O)c3ccccc3)CC2)nc2cc([N+](=O)[O-])ccc21 | 0.0497
Cc1nn(-c2ccccc2)c(C)c1/C=N/n1c(-c2ccc(Cl)cc2)n[nH]c1=S | 0.338
O=C(NCc1nnc(SCC(=O)N2CCCCCC2)o1)c1ccco1 | -0.474
CCCc1nc2ccc(NC(=O)c3cccs3)cc2c(=O)n1Cc1ccc(Cl)cc1 | -0.155
CC1(C)C2CC=C(/C=N/NC(=O)c3ccc(O)cc3)C1C2 (stereo not given) | -0.0642
Cc1ccc(C)n1NC(=O)c1ccc(Cl)cc1Cl | 0.557
CCC(Sc1nc2ccccc2c(=O)[nH]1)C(=O)O (stereo not given) | 0.219
COc1ccc(-c2noc(CCC(=O)NC3CCN(Cc4ccccc4)CC3)n2)cc1 | 0.924

SMILES | z-score
CC1CCCCN1CCNc1nc(=S)[nH]c2ccccc12 (stereo not given) | -0.105
C/C(=N\NC(=O)CNc1cccc(C)c1)c1ccc(Br)s1 | 0.0989
Nc1nc(CSC(=S)N2CCOCC2)nc(Nc2ccc(F)cc2)n1 | -0.0752
Cc1sc2ncnc(SCC(=O)c3ccc(Cl)s3)c2c1C | 1.06
CC(C)c1ccc(Oc2cccc(C(=O)/C(C#N)=C/N(C)C)c2)cc1 | -0.286
CCOc1ccc(/C=C/C(=O)Nc2ccc(N3CCOCC3)cc2)cc1 | -0.494
COC(=O)c1cc(-c2ccccc2)on1 | -1.87
COC(=O)Nc1nnc(Cc2ccccc2)s1 | -0.412
CCOC(=O)c1c(C)n(C)c2ccc(OCC(O)CN(CC)CC)cc12 (stereo not given) | 0.554
CCOc1ccc(-c2nnc(NC(=O)c3ccc(OCC(C)C)c(OC)c3)o2)cc1 | 10.4 (active)
Cc1ccc(S(=O)(=O)Cc2nc3ccccc3c(=O)[nH]2)cc1 | -0.19
CC1CCCCC1NC(=O)Cn1nnc(-c2ccc(Cl)cc2)n1 (stereo not given) | 0.119
CCC(=O)N/C(=N/c1nc(C)cc(C)n1)Nc1cccc(OC)c1 | 0.0375
CCC(=O)N1CCc2cc(S(=O)(=O)CCC(=O)NCCc3ccccc3)ccc21 | -0.24
Cn1c(-c2sc3ccccc3c2Cl)n[nH]c1=S | 13.3 (active)
Cc1ccccc1N1C(=O)C(Oc2ccc(Cl)cc2)C1CNCCCOC(C)C (stereo not given) | 2.95
COc1ccc(N2CCN(C(=O)c3cn(C4CCCC4)c(=O)c4c3c3ccccc3n4C)CC2)cc1 | -0.454
CCC(=O)NC(c1cccs1)c1cc([N+](=O)[O-])c2cccnc2c1O (stereo not given) | -0.0253
COc1cccc(NC(=O)c2ccc(-n3cccn3)nc2)c1 | 0.109
O=C(Nc1ccc(Cn2cccn2)cc1)c1ccc(COc2ccccc2Br)cc1 | -0.0941
Cc1sc2nc(CN3CCCC3)nc(N3CCN(S(=O)(=O)c4cccs4)CC3)c2c1C | 4.12 (active)
Cc1cc(NC(=O)CSc2nnc(-c3ccco3)o2)no1 | 0.184
Cc1ccc(Nc2nc3nonc3nc2N(C)C)cc1 | -0.0276

SMILES | z-score
CCOc1ccc(NC(=O)Nc2ccc(N(C)C(C)=O)cc2)cc1 | 0.478
Cc1c2cccn2cc[n+]1C | -0.16
COC(=O)Nc1ccc(OC)c(OC)c1 | 0.503
Cc1ccc(OCC(=O)Nc2ccccc2N2CCOCC2)c(C)c1 | 0.00977
CCCC(=O)NC(c1cccs1)c1cc([N+](=O)[O-])c2cccnc2c1O (stereo not given) | 2.37
O=C1CCCC2=C1C(c1ccncc1)c1c(nc(SCc3ccccc3)[nH]c1=O)N2 (stereo not given) | -1.55
COc1ccc(C(=O)N/N=C/c2ccc3cccc(OCc4ccccc4)c3n2)cc1 | 3.81 (active)
CN(C)CCNc1ncnc2c1cnn2-c1ccc(Cl)cc1 | 3.51 (active)
CCCCCC(=O)NC(=S)NNC(=O)c1ccc([N+](=O)[O-])cc1 | 2.66
Cc1c(NC(=O)/C(C#N)=C/c2c(Oc3ccccc3)nc3ccccn3c2=O)c(=O)n(-c2ccccc2)n1C | 1.16
O=C(CCc1ccc(S(=O)(=O)NC2CCCCC2)cc1)N(Cc1ccccc1)Cc1ccccc1 | -0.22
CCn1c(Cc2ccccc2)nnc1SCC(=O)Nc1ccc(N2CCOCC2)c(Cl)c1 | -0.645
CCOC(=O)C(CC)Sc1nnc2cc(C)c3ccccc3n12 (stereo not given) | 7.83 (active)
CC(=O)Nc1ccccc1OCC(=O)c1ccc2c(c1)OCO2 | 2.07
O=C(CSc1ncn(-c2ccccc2)n1)Nc1ccc(Br)cn1 | -0.314
CC12CCC(C(=O)N3CCc4ccccc43)(CC1=O)C2(C)C (stereo not given) | 0.155
O/N=C/c1cc(Cl)ccc1OCc1cccc2ccccc12 | 2.76
COc1ccc(-c2nc(C)ncc2N=Nc2ccccc2)cc1 | -0.33
NC(=O)C(Cc1ccccc1)NS(=O)(=O)c1ccc(N2CCCC2=O)cc1 (stereo not given) | 0.443
CC(C)CCn1c(CN2CCN(Cc3ccccc3)CC2)nc2c1c(=O)[nH]c(=O)n2C | 5.8 (active)
Cc1ccc(NC(=S)N/N=C/c2c(Cl)cccc2Cl)c(C)c1 | 9.31 (active)
O=C(Nc1cccc(F)c1)NC1CCCCC1 | 0.258
C=COCCNC(=O)Nc1ccc(Cl)c(Cl)c1 | 3.37 (active)
